Laboratory results published in PubChem BioAssay (Tox21).
Results filed as inconclusive are left out. Entries that show only a call come without a potency. Calls of active or inactive are those of the source. The call rests on the fitted dose curve; in most records, active means well fitted cell-killing curve with a large enough effect in the repeat runs; inconclusive means weak or mixed curves, or effect the other way; inactive means no such curve, though single readings can be large or run the other way.

Assay: qHTS assay to identify small molecule antagonists of the retinoid-related orphan receptor gamma (ROR-gamma) signaling pathway - cell viability counter screen (AID 1159520); further: nearly all actives have a fitted effect of over 50% in size
Conditions: Tet-on RORgamma CHO cells viability, ATP luminescence, 16 h; series mostly up to 92.4 µM; activity, negative = cytotoxicity: at the top concentration
In short: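 Tet-on ROR gamma CHO cells were given compounds for 2 hr, then doxycycline hyclate at 1 uM final, and incubated 16 hr at 37 C. Viability was measured as ATP content by CellTiter-Glo luminescence.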

Compound	Potency	activity, negative = cytotoxicity
COCCOCCOCCO	inactive	–
c1ccc2c(c1)ccc1ncccc12	inactive	–
Cc1ccc(C(C)(C)C)cc1	inactive	–
CCCCCCCCCCCCO	inactive	–
c1ccc2cc3ccccc3cc2c1	inactive	–
CCO[Si](CCCNC(N)=O)(OCC)OCC	inactive	–
Cc1ccc(S(=O)(=O)NCl)cc1	inactive	–
CCC/C=C/C=O	inactive	–
Cc1ccc(N)c([N+](=O)[O-])c1	inactive	–
CC(C)(Oc1ccc(Cl)cc1)C(=O)O	inactive	–
CC/C=C\C/C=C\C/C=C\CCCCCCCC(=O)O	inactive	–
CNC[C@H](O)c1ccc(O)c(O)c1	inactive	–
C1COCCN1	inactive	–
Brc1nc2ccccc2s1	inactive	–
CN(C)/N=N/c1nc[nH]c1C(N)=O	–	1.5% [at 42.5 µM] (inactive)
Cc1ccc(C)c(O)c1	inactive	–
CCCCCCOCCOCCO	inactive	–
COC(=O)c1ccc(C)cc1	inactive	–
COc1cc([C@H]2Oc3cc([C@H]4Oc5cc(O)cc(O)c5C(=O)[C@@H]4O)ccc3O[C@@H]2CO)ccc1O	inactive	–
NCCOCCO	inactive	–

Compound	Potency	activity, negative = cytotoxicity
C[C@]12C=CC(=O)C=C1CC[C@H]1[C@@H]3C[C@@H](O)[C@](O)(C(=O)CO)[C@@]3(C)C[C@H](O)[C@@]12F	inactive	–
O=S1(=O)CCCO1	inactive	–
CC(=O)Nc1ccc2c(c1)Cc1cc(NC(C)=O)ccc1-2	–	-15.9% (inactive)
COc1ccc(C(=O)c2ccccc2O)c(O)c1	–	0.0838% [at 42.5 µM] (inactive)
CCCCCCC(C)O (centres undefined)	inactive	–
CC1(C)C(C=C(Cl)Cl)C1C(=O)OCc1cccc(Oc2ccccc2)c1 (centres undefined)	inactive	–
Nc1ccc(O)c(N)c1	–	-12.2% (inactive)
c1ccc2ncccc2c1	inactive	–
NC[C@H](O)c1ccc(O)c(O)c1	inactive	–
OC[C@@H](O)[C@@H](O[C@@H]1O[C@H](CO)[C@H](O)[C@H](O)[C@H]1O)[C@H](O)[C@@H](O)CO	inactive	–
C=C[C@@]1(C)CC(=O)[C@]2(O)[C@@]3(C)[C@@H](O)CCC(C)(C)[C@@H]3[C@H](O)[C@H](OC(C)=O)[C@@]2(C)O1	–	-19.8% [at 42.5 µM] (inactive)
Cc1ccc([N+](=O)[O-])c(C)c1	inactive	–
Clc1ccc(Sc2cc(Cl)c(Cl)cc2Cl)cc1	inactive	–
Nc1cc(Cl)c(N)c(Cl)c1	inactive	–
O=C(O)CCCC(=O)O	inactive	–
c1ccc2c(c1)ccc1cc3c(ccc4ccccc43)cc12	inactive	–
COC(=O)C(C)Oc1ccc(Oc2ncc(C(F)(F)F)cc2Cl)cc1 (centres undefined)	inactive	–
C=CC(=O)OCCCC	inactive	–
CCC(=O)O[C@H]1[C@H](O[C@@H]2[C@@H](C)[C@H](O[C@H]3C[C@@](C)(OC)[C@@H](O)[C@H](C)O3)[C@@H](C)C(=O)O[C@H](CC)[C@@](C)(O)[C@H](O)[C@@H](C)C(=O)[C@H](C)C[C@@]2(C)O)O[C@H](C)C[C@@H]1N(C)C	inactive	–
